Measurements from PubChem BioAssay (NCI).
Compounds without any hit were thinned out: in the full panel of roughly 83,000, 20% have a hit.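 Compound tested at a single concentration for 48 hours in 96-well plates; a percent growth value below 10 was scored as active.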 Values without a mark were called inactive. Active and inactive are the calls of the source.

Assays:
Assay in all cases: NCI-60 one-dose screen, 48 h (100 = growth as untreated, 0 = no growth, -100 = all killed)
NCI-H23 lung = conditions: 10 µM unless noted
NCI-H226 lung = conditions: 10 µM unless noted
NCI-H322M lung = conditions: 10 µM unless noted
HOP-62 NSCLC = conditions: 10 µM unless noted
NCI-H460 lung = conditions: 10 µM unless noted
HOP-92 NSCLC = conditions: 10 µM
NCI-H522 lung = conditions: 10 µM unless noted
A549/ATCC NSCLC = conditions: 10 µM unless noted
786-0 renal = conditions: 10 µM unless noted
COLO 205 colon = conditions: 10 µM unless noted
DU-145 prostate = conditions: 10 µM unless noted
K-562 leukemia = conditions: 10 µM unless noted
MALME-3M melanoma = conditions: 10 µM unless noted
MDA-MB-231 breast = conditions: 10 µM unless noted
SF-268 CNS = conditions: 10 µM unless noted
SF-295 CNS = conditions: 10 µM unless noted
SF-539 CNS = conditions: 10 µM unless noted
UACC-257 melanoma = conditions: 10 µM unless noted
RXF 393 renal = conditions: 10 µM unless noted
M14 melanoma = conditions: 10 µM unless noted

Row | Compound | growth (NCI-H23 lung) | growth (NCI-H226 lung) | growth (NCI-H322M lung) | growth (HOP-62 NSCLC) | growth (NCI-H460 lung) | growth (HOP-92 NSCLC) | growth (NCI-H522 lung) | growth (A549/ATCC NSCLC) | growth (786-0 renal) | growth (COLO 205 colon) | growth (DU-145 prostate) | growth (K-562 leukemia) | growth (MALME-3M melanoma) | growth (MDA-MB-231 breast) | growth (SF-268 CNS) | growth (SF-295 CNS) | growth (SF-539 CNS) | growth (UACC-257 melanoma) | growth (RXF 393 renal) | growth (M14 melanoma)
1 | Oc1cccc2ccc(-c3nnc(SCc4ccc(O)c5ncccc45)n3-c3ccccc3)nc12 | 20.5% | 39.5% | 20.9% | 16.5% | 2.48% (active) | -0.323% (active) | 13.5% | 15.4% | 25.9% | 53.9% | 25.2% | 12.4% | -3.5% (active) | 29.7% | 22.8% | 2.95% (active) | 4.73% (active) | -2.75% (active) | – | –
2 | Cn1ccnc1C(=O)/C=C/c1ccc(CNC(=O)c2ccc(S(F)(F)(F)(F)F)cc2)cc1 | 3.4% (active) | 27% | 7.63% (active) | 17.5% | -18.1% (active) | 74.3% | 29.5% | – | 13.1% | 41.8% | 13.8% | 18.9% | 89.9% | 5.17% (active) | 6.38% (active) | 26.8% | -36% (active) | 89.9% | – | –
3 | COc1cc(-c2nn(C(C)(C)C)cc2-c2ccnc(NCCCNS(=O)(=O)c3cccc(F)c3)n2)ccc1Cl | 77.7% | 69.4% | 85.3% | 65.4% | 77.2% | 54.9% | – | 50.7% | 69.7% | 91.5% | 69.3% | 33.4% | 88.4% | 61% | 56.7% | 83.7% | 88.4% | 97.4% | -0.456% (active) | 80%
4 | CC(=O)Nc1cccc(Nc2nc(N[C@@H](C)c3ccccc3)c3ccccc3n2)c1 | 20.6% | 6.42% (active) | 53.7% | 33.9% | 2.67% (active) | 13.1% | – | 19.9% | 3.67% (active) | -12.3% (active) | 11.4% | -19% (active) | 47% | -22.1% (active) | 27.3% | 8.33% (active) | -44% (active) | 55.3% | -48.3% (active) | -10.7% (active)
5 | CCc1ccc(SC2c3ccc(N(CC)CC)cc3Oc3nc(N)c(C#N)c(N)c32)cc1 (configuration not stated) | -85.1% (active) | -84.1% (active) | -76.6% (active) | 3.17% (active) | -58.3% (active) | -44.1% (active) | -38.4% (active) | – | -89.2% (active) | -52.8% (active) | -86.3% (active) | 1.74% (active) | -40.8% (active) | -83.8% (active) | -24.3% (active) | -76.2% (active) | -94.1% (active) | 6.57% (active) | – | –
6 | NC/C(=C/F)COc1ccc2nc(NCc3cccnc3)oc2c1 | 92.8% | 94.3% | 111% | 77% | 98.8% | 116% | – | 95.3% | 92.5% | 111% | 95% | 109% | 108% | 96% | 93.2% | 99.9% | 91.9% | 95.9% | 66.9% | 103%
7 | C=CC(=O)N1CCC=C(c2cc3c(N[C@H](C)c4ccccc4)ncnc3[nH]2)C1 | 83.3% | 58.5% | 31% | 58.5% | 98% | 38% | – | 52.1% | 43.6% | 96% | 42.9% | 37% | 101% | 44.4% | 60.1% | 72% | 74.6% | 87.4% | -17% (active) | 85.9%
8 | CCCn1cnc2c(c1=N)C(c1ccc(F)cc1)c1sc3c(CC)cccc3c1O2 (configuration not stated) | 12.4% | -2.38% (active) | 52% | 28.2% | 2.7% (active) | 34.2% | – | 17% | 5.1% (active) | -51.5% (active) | 4.9% (active) | 6.04% (active) | 54.6% | -19.8% (active) | 18.8% | 7.42% (active) | -25.6% (active) | 65.5% | -17.3% (active) | 13.3%
9 | C[C@@H](Nc1c(C#N)cnc2ccc(-c3cnc(Cl)c(NS(C)(=O)=O)c3)cc12)c1ccccc1 | 6.8% (active) | -3.88% (active) | 12.1% | 11.6% | 2.56% (active) | -14.5% (active) | – | 4.78% (active) | 4.25% (active) | 16.5% | 7.73% (active) | 15.3% | -12.9% (active) | 11.5% | -1.52% (active) | -20.8% (active) | -20.7% (active) | 14.8% | -40.2% (active) | 4.3% (active)
10 | C=C(C)[C@@H]1CC[C@]2(COP(=O)(OCC)OCC)CC[C@]3(C)[C@H](CC[C@@H]4[C@@]5(C)CCCNC(C)(C)[C@@H]5CC[C@]43C)[C@@H]12 | 37.1% | 53.8% | 84.7% | 62.9% | -32.8% (active) | 41% | – | 36.3% | 35.7% | -15.4% (active) | 31.8% | -10.7% (active) | -51.8% (active) | 52% | 50.1% | 19.8% | 57.7% | 29.1% | -8.28% (active) | -46.4% (active)
11 | c1ccc(C(c2nc3ncncc3[nH]2)N2CSc3nc4ncncc4n3C2)cc1 (configuration not stated) | 55% | 56.2% | 64.3% | 26.3% | 83.6% | 64.9% | 39.8% | – | 33.9% | 61.8% | 34.1% | 24.8% | 58.5% | 49.7% | 66.8% | 39.6% | 49.5% | 76% | – | –
12 | COc1cc(-c2nn(C(C)(C)C)cc2-c2ccnc(NCCCNS(=O)(=O)c3ccccc3)n2)ccc1Cl | 74.4% | 66% | 87.2% | 72.8% | 71.1% | 71.9% | – | 51.4% | 77.7% | 101% | 67.2% | 40.7% | 84% | 49.3% | 58.2% | 83.1% | 83.7% | 95.1% | -1.53% (active) | 96.1%
13 | CN(C)C(=O)c1cc(-c2ccc3ncnc(NCc4ccccc4)c3c2)cnc1N | 91.6% | 91.8% | 87% | 63.2% | 104% | 81.1% | – | 72.9% | 67.7% | 116% | 55.6% | 95.9% | 101% | 70% | 65.7% | 91.7% | 90.4% | 94.4% | -4.14% (active) | 109%
14 | Cc1noc(C)c1CSc1nc2ccccc2n1-c1ccccc1 | 90.9% | 95.6% | 104% | 69% | 107% | 74.7% | – | 91.2% | 82.6% | 105% | 86.4% | 88.6% | 118% | 81.5% | 85.7% | 98.1% | 95.3% | 110% | 60.4% | 104%
15 | Nc1nc(Nc2ccccc2SSc2ccccc2Nc2nc(N)nc(-c3cccc(Br)c3)n2)nc(-c2cccc(Br)c2)n1 | 31.6% | 47.8% | 94.8% | 11.8% | 31.8% | 86% | – | 1.19% (active) | 79.3% | 116% | 62.1% | 58.8% | 99.9% | 57.3% | 36.9% | 29.8% | 95.2% | 112% | 58% | 90.4%
16 | COc1cc(-c2nn(C(C)(C)C)cc2-c2ccnc(NCCCNS(=O)(=O)c3ccc(F)cc3)n2)ccc1Cl | 82.3% | 72% | 87.4% | 71.9% | 84.2% | 70.4% | – | 50.2% | 76.3% | 96.1% | 74.1% | 40.2% | 86.1% | 60.1% | 58% | 80.5% | 91.2% | 93.3% | 8.65% (active) | 93.3%
